From PubChem BioAssay AID1159580 (chemical genetic matrix, 2015)
The campaign covered roughly 5,500 compounds. About 2,000 (36%) were called active. About 18% were inconclusive and are not listed. Rule as the data show it: active = normalized growth mostly below about 0.91 (no sharp cut-off); inconclusive = no clear call, values can overlap the other calls; inactive = mostly above about 0.92. Some of the results follow.

Experiment: chemical genetic growth profiling, strain panel (AID 1159580);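 also: tested at 20 µM; growth read once vehicle control cultures reached saturation at 30 °C; 1 = growth at the plate median or of vehicle wells; lower values mean less growth of the strain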
Settings: growth OD

Measured: normalized growth

NC(=O)NCCCC(N)C(=O)O (configuration not stated)
inactive: S. cerevisiae deletion strains, locus YJR075W, strain HOC1, hits give low values 1.03 | S. cerevisiae deletion strains, locus YKL009W, strain mrt4, hits give low values 0.984 | S. cerevisiae deletion strains, locus YKL068W, hits give low values 0.999 | S. cerevisiae deletion strains, locus YKL085W, strain MDH1 (second series), hits give low values 1 | S. cerevisiae deletion strains, locus YKL085W, strain MDH1, hits give low values 1 | S. cerevisiae deletion strains, locus YKL160W, strain elf1, hits give low values 0.979 | S. cerevisiae deletion strains, locus YKL190W, strain CNB1, hits give low values 1.02 | S. cerevisiae deletion strains, locus YKR001C, strain vps1, hits give low values 1 | S. cerevisiae deletion strains, locus YKR026C, strain gcn3, hits give low values 1 | S. cerevisiae deletion strains, locus YKR091W, strain srl3, hits give low values 0.997 | S. cerevisiae deletion strains, locus YLL001W, strain dnm1, hits give low values 1 | S. cerevisiae deletion strains, locus YLL026W, hits give low values 1.01 | S. cerevisiae deletion strains, locus YLL041C, strain sdh2, hits give low values 0.987 | S. cerevisiae deletion strains, locus YLR027C, strain aat2, hits give low values 0.996 | S. cerevisiae deletion strains, locus YLR039C, strain RIC1, hits give low values 1.03 | S. cerevisiae deletion strains, locus YLR058C, strain SHM2, hits give low values 1.02 | S. cerevisiae deletion strains, locus YLR102C, strain apc9, hits give low values 0.997 | S. cerevisiae deletion strains, locus YLR113W, strain HOG1, hits give low values 1.02 | S. cerevisiae deletion strains, locus YLR221C, strain rsa3, hits give low values 0.971 | S. cerevisiae deletion strains, locus YLR258W, strain gsy2, hits give low values 1.03 | S. cerevisiae deletion strains, locus YLR262C, strain YPT6 (second series), hits give low values 1 | S. cerevisiae deletion strains, locus YLR262C, strain YPT6, hits give low values 1.04 | S. cerevisiae deletion strains, locus YLR268W, strain sec22, hits give low values 0.989 | S. cerevisiae deletion strains, locus YLR320W, strain mms22, hits give low values 1.03 | S. cerevisiae deletion strains, locus YLR330W, strain CHS5, hits give low values 1.01 | S. cerevisiae deletion strains, locus YLR342W, strain FKS1 (second series), hits give low values 1.01 | S. cerevisiae deletion strains, locus YLR342W, strain FKS1, hits give low values 1.01 | S. cerevisiae deletion strains, locus YLR357W, strain rsc2, hits give low values 1.01 | S. cerevisiae deletion strains, locus YLR370C, strain arc18, hits give low values 0.987 | S. cerevisiae deletion strains, locus YLR371W, strain rom2, hits give low values 0.995 | S. cerevisiae deletion strains, locus YLR384C, strain iki3, hits give low values 1 | S. cerevisiae deletion strains, locus YLR418C, strain cdc73, hits give low values 0.989 | S. cerevisiae deletion strains, locus YML016C, strain PPZ1, hits give low values 1.02 | S. cerevisiae deletion strains, locus YML032C, strain rad52, hits give low values 0.999 | S. cerevisiae deletion strains, locus YML120C, strain ndi1, hits give low values 0.962 | S. cerevisiae deletion strains, locus YML124C, strain tub3, hits give low values 0.989 | S. cerevisiae deletion strains, locus YMR058W, strain fet3, hits give low values 0.983 | S. cerevisiae deletion strains, locus YMR078C, strain ctf18, hits give low values 0.992 | S. cerevisiae deletion strains, locus YMR125W, strain sto1, hits give low values 1.01 | S. cerevisiae deletion strains, locus YMR129W, hits give low values 0.991 | S. cerevisiae deletion strains, locus YMR205C, strain PFK2, hits give low values 1.05 | S. cerevisiae deletion strains, locus YMR223W, strain ubp8, hits give low values 0.998 | S. cerevisiae deletion strains, locus YMR231W, strain pep5, hits give low values 1.01 | S. cerevisiae deletion strains, locus YMR263W, strain SAP30, hits give low values 1.02 | S. cerevisiae deletion strains, locus YMR307W, strain GAS1, hits give low values 1.02 | S. cerevisiae deletion strains, locus YNL067W, strain RPL9B, hits give low values 1.04 | S. cerevisiae deletion strains, locus YNL071W, strain lat1, hits give low values 0.999 | S. cerevisiae deletion strains, locus YNL128W, strain TEP1, hits give low values 1.04 | S. cerevisiae deletion strains, locus YNL153C, strain GIM3, hits give low values 1.02 | S. cerevisiae deletion strains, locus YNL183C, strain NPR1, hits give low values 0.963 | S. cerevisiae deletion strains, locus YNL209W, strain ssb2, hits give low values 1 | S. cerevisiae deletion strains, locus YNL233W, strain BNI4, hits give low values 1.02 | S. cerevisiae deletion strains, locus YNL248C, strain rpa49, hits give low values 0.941 | S. cerevisiae deletion strains, locus YNL250W, strain rad50, hits give low values 1 | S. cerevisiae deletion strains, locus YNL271C, strain bni1, hits give low values 0.992 | S. cerevisiae deletion strains, locus YNL298W, strain CLA4, hits give low values 1.01 | S. cerevisiae deletion strains, locus YNL307C, strain MCK1, hits give low values 0.981 | S. cerevisiae deletion strains, locus YNL322C, strain KRE1 (second series), hits give low values 0.988 | S. cerevisiae deletion strains, locus YNL322C, strain KRE1, hits give low values 1.02 | S. cerevisiae deletion strains, locus YNR049C, strain mso1, hits give low values 1 | S. cerevisiae deletion strains, locus YNR052C, strain pop2, hits give low values 1 | S. cerevisiae deletion strains, locus YOL006C, strain TOP1, hits give low values 1.04 | S. cerevisiae deletion strains, locus YOL012C, strain htz1 1.42 | S. cerevisiae deletion strains, locus YOL147C, strain pex11, hits give low values 0.994 | S. cerevisiae deletion strains, locus YOR001W, strain rrp6, hits give low values 0.958 | S. cerevisiae deletion strains, locus YOR061W, strain CKA2, hits give low values 1.03 | S. cerevisiae deletion strains, locus YOR069W, strain VPS5, hits give low values 1.01 | S. cerevisiae deletion strains, locus YOR070C, strain gyp1, hits give low values 0.999 | S. cerevisiae deletion strains, locus YOR080W, strain dia2, hits give low values 1.01 | S. cerevisiae deletion strains, locus YOR083W, strain WHI5, hits give low values 0.958 | S. cerevisiae deletion strains, locus YOR106W, strain vam3, hits give low values 0.978 | S. cerevisiae deletion strains, locus YOR136W, strain idh2, hits give low values 0.988 | S. cerevisiae deletion strains, locus YOR144C, strain elg1, hits give low values 0.993 | S. cerevisiae deletion strains, locus YOR184W, strain ser1, hits give low values 0.99 | S. cerevisiae deletion strains, locus YOR231W, strain MKK1, hits give low values 0.991 | S. cerevisiae deletion strains, locus YOR265W, strain rbl2, hits give low values 0.998 | S. cerevisiae deletion strains, locus YOR270C, strain vph1, hits give low values 0.964 | S. cerevisiae deletion strains, locus YOR290C, strain snf2, hits give low values 1 | S. cerevisiae deletion strains, locus YOR316C, strain cot1, hits give low values 0.996 | S. cerevisiae deletion strains, locus YPL051W, strain arl3, hits give low values 0.981 | S. cerevisiae deletion strains, locus YPL055C, strain LGE1, hits give low values 1.07 | S. cerevisiae deletion strains, locus YPL078C, strain atp4, hits give low values 0.949 | S. cerevisiae deletion strains, locus YPL106C, strain sse1, hits give low values 1.03 | S. cerevisiae deletion strains, locus YPL240C, strain hsp82, hits give low values 0.988 | S. cerevisiae deletion strains, locus YPL241C, strain CIN2, hits give low values 1.01 | S. cerevisiae deletion strains, locus YPL256C, strain CLN2, hits give low values 0.988 | S. cerevisiae deletion strains, locus YPR119W, strain clb2, hits give low values 0.995 | S. cerevisiae deletion strains, locus YPR141C, strain kar3, hits give low values 1 | S. cerevisiae deletion strains, locus YPR163C, strain tif3, hits give low values 0.989 | S. cerevisiae deletion strains, locus YPR167C, strain met16, hits give low values 0.995 | S. cerevisiae deletion strains, strain wtn01, hits give low values 0.986 | S. cerevisiae strains, strain wild type, hits give low values 1.01
